Assay results taken from the supplement of paper PMC11624193, “Coupling cellular drug-target engagement to downstream pharmacology with CeTEAM” (Nature Communications, 2024).

Target: PARP1 L713F-nLuc biosensor (HCT116) (UniProt P09874)
Experiment: PARP1 L713F-nLuc/akaLuc ratio relative to DMSO control (biosensor stabilization) (fold change); higher = more PARP1 biosensor stabilization (target engagement / stabilizer), active = hit call of the paper
Settings: stock concentration (mM; final µM = stock mM x 1): 10; 24 h;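 active = log2 fold change beyond 2 SD from the library mean after excluding viability outliers; inactive = within 2 SD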

Sequence of PARP1 L713F-nLuc biosensor (HCT116) (P09874 whole entry L713F, looked up): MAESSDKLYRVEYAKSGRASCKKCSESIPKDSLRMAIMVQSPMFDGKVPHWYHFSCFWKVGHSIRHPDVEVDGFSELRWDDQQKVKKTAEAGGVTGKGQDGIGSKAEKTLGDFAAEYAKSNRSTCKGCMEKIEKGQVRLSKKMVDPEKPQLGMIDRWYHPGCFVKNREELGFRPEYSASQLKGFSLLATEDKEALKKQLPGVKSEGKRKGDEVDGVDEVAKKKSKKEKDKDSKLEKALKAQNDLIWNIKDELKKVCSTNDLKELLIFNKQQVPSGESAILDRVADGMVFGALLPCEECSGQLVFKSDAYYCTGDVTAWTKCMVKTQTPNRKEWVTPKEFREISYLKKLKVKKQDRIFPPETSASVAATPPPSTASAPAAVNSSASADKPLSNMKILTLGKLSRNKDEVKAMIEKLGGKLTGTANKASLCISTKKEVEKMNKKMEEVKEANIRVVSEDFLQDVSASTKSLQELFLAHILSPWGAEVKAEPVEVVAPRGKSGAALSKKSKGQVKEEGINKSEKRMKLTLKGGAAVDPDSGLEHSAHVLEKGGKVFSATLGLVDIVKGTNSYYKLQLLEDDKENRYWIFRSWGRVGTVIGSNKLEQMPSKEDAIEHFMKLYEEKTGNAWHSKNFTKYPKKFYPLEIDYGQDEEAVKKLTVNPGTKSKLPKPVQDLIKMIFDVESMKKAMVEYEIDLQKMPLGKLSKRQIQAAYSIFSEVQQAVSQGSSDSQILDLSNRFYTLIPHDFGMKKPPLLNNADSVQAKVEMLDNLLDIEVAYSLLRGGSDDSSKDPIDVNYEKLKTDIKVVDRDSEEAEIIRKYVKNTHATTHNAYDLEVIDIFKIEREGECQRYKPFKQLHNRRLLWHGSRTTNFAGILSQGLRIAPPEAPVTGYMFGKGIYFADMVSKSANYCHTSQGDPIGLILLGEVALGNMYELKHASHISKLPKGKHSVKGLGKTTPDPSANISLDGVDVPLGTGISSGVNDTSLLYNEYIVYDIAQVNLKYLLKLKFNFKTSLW

Compound | PARP1 L713F-nLuc/akaLuc ratio
Cc1c(C(=O)Nc2ccc(N3C[C@@H](C)O[C@@H](C)C3)nc2)cccc1-c1ccc(OC(F)(F)F)cc1 [Sonidegib (Erismodegib, NVP-LDE225)] | 0.652 (inactive)
O=c1[nH]c(=O)n([C@H]2C[C@H](O)[C@@H](CO)O2)cc1C(F)(F)F [Trifluridine] | 0.548 (inactive)
Cc1cc(Nc2cc(N3CCN(C)CC3)nc(/C=C/c3ccccc3)n2)n[nH]1 | 1.27 (inactive)
O=c1oc2cc(O)ccc2c2ccccc12 [Urolithin B] | 0.914 (inactive)
Nc1nc(OCc2cc(Br)cs2)c2[nH]cnc2n1 [Lomeguatrib] | 1.01 (inactive)
O=C(c1cc(Cc2n[nH]c(=O)c3ccccc23)ccc1F)N1CC(CNC2CC2)C1 [Venadaparib] | 5.9 (active)
O=C(NO)c1ccc(CN2CCCc3cc(Cl)ccc32)cc1 | 1.01 (inactive)
Cn1c(=O)c2c(ncn2CC(=O)O)n(C)c1=O [Acefylline] | 0.921 (inactive)
O=C(Nc1cc(Cl)cc(Cl)c1)Nc1cc(Cl)cc(Cl)c1 | 1.29 (inactive)
O=c1[nH]c(=O)n([C@H]2C[C@H](O)[C@@H](CO)O2)cc1F [Floxuridine] | 0.549 (inactive)
O[C@@H]1CO[C@H]2[C@@H]1OC[C@H]2Oc1nc2nc(-c3ccc(-c4ccccc4)cc3)c(Cl)cc2[nH]1 | 0.439 (inactive)
COC1CCN(C(=O)c2cc(Cc3n[nH]c(=O)c4ccccc34)ccc2F)CC1 | 7.52 (active)
Cn1cc(C(=O)Nc2ccc([C@@H]3C[C@H]3NCC3CC3)cc2)cn1 | 0.949 (inactive)
Cc1nc2sccn2c(=O)c1CCN1CCC(=C(c2ccccc2)c2ccc(F)cc2)CC1 | 1.01 (inactive)
O=[N+]([O-])c1cc(Nc2ccc3nonc3c2[N+](=O)[O-])ccc1Cl | 1.28 (inactive)
Cc1cnc(Nc2ccc(OCCN3CCCC3)cc2)nc1Nc1cccc(S(=O)(=O)NC(C)(C)C)c1 | 0.333 (active)
Nc1nc(Cl)nc2c1ncn2[C@@H]1O[C@H](CO)[C@@H](O)[C@@H]1F [Clofarabine] | 0.577 (inactive)
N#Cc1c(N2CCCC2)nc(N)c2c(N)nc(N3CCCC3)cc12 | 1.1 (inactive)
COc1ccc(-c2c(-c3ccc(C#N)c(F)c3)nc(N3CCC(N)CC3)n(C)c2=O)cc1F [Pulrodemstat (benzenesulfonate)] | 1.26 (inactive)
C[C@@H](Nc1cc(F)cc(F)c1)c1cc(C(=O)N(C)C)cc2c(=O)cc(N3CCOCC3)oc12 | 0.667 (inactive)

Compound | PARP1 L713F-nLuc/akaLuc ratio
OC1CCC(Nc2ncc3nc(Nc4c(F)cc(F)cc4F)n([C@H]4CCOC4)c3n2)CC1 (some centres undefined) [Tanzisertib(CC-930)] | 1.11 (inactive)
CC1=C(/C=C/C(C)=C/C=C/C(C)=C/C(=O)O)C(C)(C)CCC1 [Tretinoin] | 0.599 (inactive)
COc1ccc(Cn2ccc3ccc(C(=O)NO)cc32)cc1 | 1.04 (inactive)
N#CCC1(n2cc(-c3ncnc4[nH]ccc34)cn2)CN(C2CCN(C(=O)c3ccnc(C(F)(F)F)c3F)CC2)C1 [Itacitinib] | 0.6 (inactive)
Cc1ccc(-c2cc(C(F)(F)F)nn2-c2ccc(S(N)(=O)=O)cc2)cc1 [Celecoxib] | 1.02 (inactive)
CCNc1nc(Nc2cc(F)c(C(=O)N3CCOCC3)cc2OC)ncc1C(F)(F)F | 0.683 (inactive)
N#CC[C@H](C1CCCC1)n1cc(-c2ncnc3[nH]ccc23)cn1 [Ruxolitinib (phosphate)] | 0.575 (inactive)
CCN(CCO)CCCOc1ccc2c(Nc3cc(CC(=O)Nc4cccc(F)c4)[nH]n3)ncnc2c1 [Barasertib-HQPA] | 0.878 (inactive)
CCCCC[C@H](O)CC(=O)CCc1ccc(O)c(OC)c1 [[6]-Gingerol] | 1.5 (inactive)
CC(C)(C)C[C@@H]1N[C@@H](C(=O)N[C@H]2CC[C@H](O)CC2)[C@H](c2cccc(Cl)c2F)[C@]12C(=O)Nc1cc(Cl)ccc12 | 0.287 (active)
O=C(c1cc(Cc2n[nH]c(=O)c3ccccc23)ccc1F)N1CCn2nc(C(F)(F)F)nc2C1 [Fluzoparib] | 3.72 (active)
N#CCNC(=O)c1ccc(-c2ccnc(Nc3ccc(N4CCOCC4)cc3)n2)cc1 [Momelotinib (CYT387)] | 0.585 (inactive)
CC(C)(CCCCCC(O)CCCCCC(C)(C)C(=O)O)C(=O)O [Bempedoic acid] | 1.02 (inactive)
CNC(=O)c1cc(COc2nnc(Nc3ccc(Cl)cc3)c3ccoc23)ccn1 [Telatinib] | 1.17 (inactive)
Cc1cccc(CC(=O)N2CCc3c2ccc(-c2cn(C)c4ncnc(N)c24)c3F)n1 | 1.05 (inactive)
C=C(C)[C@@H](CC=C(C)C)C[C@@]12C[C@@H](CC=C(C)C)C(C)(C)[C@@](CC=C(C)C)(C(=O)C(C(=O)c3ccc(O)c(O)c3)=C1O)C2=O [Garcinol] | 0.631 (inactive)
Nc1ccn([C@@H]2O[C@H](CO)[C@@H](O)C2(F)F)c(=O)n1 [Gemcitabine] | 0.416 (inactive)
CCN(C(=O)c1ccccc1OC)c1cc2c(cc1N1CCNC[C@H]1C)n(C)c(=O)n2C | 0.597 (inactive)
CCN1CCN(Cc2ccc(Nc3ncc(F)c(-c4cc(F)c5nc(C)n(C(C)C)c5c4)n3)nc2)CC1 [Abemaciclib] | 0.621 (inactive)
